Measurements as given in the supplement of paper PMC12494721.
Counter-ions that a name gives are not always drawn.

The compounds below were run on Klebsiella aerogenes DSM 30053 (assay: fold change of Histamine concentration vs plate DMSO controls (fold change (ratio)); higher = more amine produced, active = hit call of the paper (significant change in both replicates, either direction)). Details: incubation time: 27 h, anaerobic, 37 °C;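 for the amine columns active = adjusted P below 0.05 in both replicates with a change the same way and a mean fold change under 0.8 or over 1.25; inactive = the rest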.
Procedure, shortened: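 Anaerobic mGAM cultures of four gut bacterial strains were grown at 37 °C for 27 h in 80 µL wells, starting at OD 0.1 before 1:1 dilution. Compounds were at 20 µM final (sweeteners 50 µM). Whole cultures were extracted with cold acetonitrile/methanol containing 0.1% formic acid and centrifuged. Amines were quantified by LC–triple-quadrupole MS (dynamic MRM) against external calibration curves and drift-corrected within batch. Each value is the fold change versus plate DMSO controls, averaged over 2 biological replicates.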

Fold change of Histamine concentration, inactive:
Oc1c(Cl)cc(Cl)c2cccnc12 [Chloroxine] (20 µM) 0.921, O=C1NCCN1CCN1CCC(c2cn(-c3ccc(F)cc3)c3ccc(Cl)cc23)CC1 [Sertindole] (20 µM) 0.923, CCSc1ccc2c(c1)N(CCCN1CCN(C)CC1)c1ccccc1S2 [Thiethylperazine maleate] (20 µM) 1.01, Cc1ccsc1/C=C/C1=NCCCN1C [Morantel tartrate] (20 µM) 0.92, COc1cc(C)nc(-n2nc(C)cc2OC)n1 [Epirizole] (20 µM) 1.02, CCC1(c2ccccc2)NC(=O)N(C)C1=O (stereo not drawn) [Mephenytoin] (20 µM) 0.905, CCCCCCCC/C=C\CCCCCCCCCCCC(=O)O [Erucic acid] (20 µM) 1.02, C#CCN(C)CCCOc1ccc(Cl)cc1Cl [Clorgyline hydrochloride] (20 µM) 1.04, CC1=NN(c2ccccc2)C(=O)C1 [Edaravone] (20 µM) 0.97, CC(=O)N[C@H]1[C@H]([C@H](O)[C@H](O)CO)OC(C(=O)O)=C[C@@H]1NC(=N)N [Zanamivir] (20 µM) 1.01, Cc1ccc(S(=O)(=O)NC(=O)NN2CCCCCC2)cc1 [Tolazamide] (20 µM) 0.975, CN1CCN(C2=Nc3cc(Cl)ccc3Nc3ccccc32)CC1 [Clozapine] (20 µM) 1.01, CCCNC(C)(C)C(=O)Nc1ccccc1C [Quatacaine] (20 µM) 1.01
